Screening data as filed in PubChem BioAssay.
IDH1 R132H inh: blocks human mutant IDH1 R132H enzyme; O75874; IDH1-R132H enzyme, NADPH consumption, diaphorase/resazurin fluorescence; Potency, µM (titrated, usually from 76.6 µM), for inactives: top-dose activity change, negative = inhibition, most hits filed as inhibitors; 0.093% of 390,000 active; also: % is scaled to controls: 0 for no effect and ±100 for the full control effect; nearly all actives have a fitted effect of over 65% in size
Target sequence (O75874 whole entry R132H, stated change not applied): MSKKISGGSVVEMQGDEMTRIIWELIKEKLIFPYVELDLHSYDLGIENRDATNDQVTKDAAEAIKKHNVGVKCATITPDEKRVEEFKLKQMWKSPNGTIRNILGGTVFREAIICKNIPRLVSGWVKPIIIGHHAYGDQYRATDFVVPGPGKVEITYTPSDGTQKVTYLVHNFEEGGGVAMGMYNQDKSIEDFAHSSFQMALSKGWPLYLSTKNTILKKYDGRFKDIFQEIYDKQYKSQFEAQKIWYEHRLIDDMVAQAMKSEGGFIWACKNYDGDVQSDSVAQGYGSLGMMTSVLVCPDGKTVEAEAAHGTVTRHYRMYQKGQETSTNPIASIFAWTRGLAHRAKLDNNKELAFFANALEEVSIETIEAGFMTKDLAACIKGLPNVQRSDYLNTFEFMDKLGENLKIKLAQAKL
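IDH1-R132H (0.5 ug/mL dispensed) in pH 7.5 Tris buffer was preincubated 30 min with compound, then given a substrate mix of 0.016 mM NADPH and 2 mM alpha-KG for 80 min at room temperature; remaining NADPH was read by diaphorase/resazurin fluorescence.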
TrxR1 substrate: substrates of rat thioredoxin reductase 1; O89049; AID 588456; Potency, µM (doses to about 114 µM), without a hit: at the highest dose activity change, negative = substrate turnover; purified TrxR1 substrate turnover, NADPH consumption readout; 0.01% of 390,000 active; also: % is scaled to controls: 0 for no effect and ±100 for the full control effect; nearly all actives have a fitted effect of over 50% in size
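Rat TrxR1, dispensed at 90 nM, was prereduced with 400 uM NADPH (final) for 5 min at ~22 deg C, then incubated with compound 15 min before 400 uM selenite. A first-read NADPH fluorescence drop versus no-compound background flagged substrates.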
GRP78 ERSR act: induces the endoplasmic reticulum stress response in human glioma cells. U87-MG GRP78 promoter luciferase reporter, 16 h. Potency, µM, for the others: top-dose activation, most hits filed as activators. AID 602332. 0.02% of 420,000 active; also: series mostly up to about 76 µM; % of control where 0% means no effect; nearly all actives have a fitted effect of over 35% in size
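ERSR induction read as luciferase luminescence (Bright-Glo, 10 min at room temperature) in stably transfected human U87-MG glioma cells exposed to compounds for 16 h, using GRP78 as sensor.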
TrxR1 inh: rat TrxR1 inhibition; O89049; 1% of 390,000 active; Potency, µM (titrated, usually from 114 µM), for inactives: at the highest dose activity change, negative = inhibition, hits mostly inhibitors; recombinant rTrxR1, NADPH fluorescence consumption, selenite substrate; also: % is scaled to controls: 0 for no effect and ±100 for the full control effect; nearly all actives have a fitted effect of over 65% in size
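Rat TrxR1 (90 nM in the dispensed reagent) was pre-reduced with 400 uM NADPH for 5 min at room temperature, then incubated with compound for 15 min. After 400 uM selenite was added, NADPH fluorescence (Ex 340/Em 450 nm) was followed for 8 min.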
ALOX12 inh: ALOX12 (human) lipoxygenase inhibition; P18054; purified 12hLO, xylenol orange hydroperoxide absorbance; AID 1671190; Potency, µM (top dose mostly 108 µM), inactives show at the highest dose activity change, negative = inhibition, hits mostly inhibitors; 1.1% of 580,000 active; also: % is scaled to controls: 0 for no effect and ±100 for the full control effect
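Purified human 12hLO (150 nM final) in 25 mM Hepes, 0.01% Triton X-100, pH 7.0 was preincubated 15 min at room temperature with compound. Then 40 uM arachidonic acid was added, 30 min. Hydroperoxide was read by Fe-XO absorbance ratio 573/405 nm.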
Apoferritin bind: candidate novel general anesthetic via apoferritin binding. P02791. apoferritin/1-aminoanthracene competitive binding, fluorescence. Potency, µM (top dose mostly 77.5 µM), without a hit: at the top dose activity change, negative = displacement, most hits filed as inhibitors. 0.074% of 350,000 active. AID 485281; also: % is scaled to controls: 0 for no effect and ±100 for the full control effect; nearly all actives have a fitted effect of over 20% in size
Target sequence (P02791 2-175 limits assumed): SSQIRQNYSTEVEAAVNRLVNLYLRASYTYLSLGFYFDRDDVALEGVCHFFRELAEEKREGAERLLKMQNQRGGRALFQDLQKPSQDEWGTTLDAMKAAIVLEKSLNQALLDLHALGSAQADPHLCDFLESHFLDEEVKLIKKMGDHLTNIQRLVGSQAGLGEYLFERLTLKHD
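Apoferritin-based anesthetic binding model; compound displacement of fluorescent 1-AMA measured as endpoint fluorescence after 10 minutes at room temperature, scaled to free-ligand and complex controls.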
Numbers without * were called inactive; ? = inconclusive; nt = no result shown; ! = not confirmed by another sample; [ ] = dose if it differs, or a comment. A selection: hits, their analogues and other compounds. The true share with any hit is near 1.7%. Calls follow the shape of the dose curve; as a rule, active = well fitted curve in the direction sought with a large enough effect; inconclusive = small, poorly fitted or top-dose-only effect, or another doubt; inactive = no such curve, though single readings can be large; an effect the other way counts as inactive or inconclusive. Potency is read from the fitted curve at half-maximal effect.

SMILES | IDH1 R132H inh | TrxR1 substrate | GRP78 ERSR act | TrxR1 inh | ALOX12 inh | Apoferritin bind
COc1ccc(CCC(=O)N2CCC3(CC2)NCc2ccccc2-n2ccnc23)cc1 | nt | nt | nt | nt | 46.4% | nt
CCNc1cc(N2CCN(C)CC2)ccc1[N+](=O)[O-] | 9.8% | -14.5% | -3.5% | -5.4% | 0.0% | -20.3%
CCCCN1C(=O)NC(=O)/C(=C/c2cnc(SC)nc2)C1=O | 0.3% | 2.8%[57.1 µM] | 12.2% | ? | 72.7% | ?
CN[C@@H](C)[C@H](O)c1ccccc1 | nt | -1.9% | -2.6% | 25.1µM*! | -8.1%[22.9 µM] | nt
Cc1cccc(C2SCC(=O)Nc3n[nH]c(C)c32)c1 (stereo not drawn) | nt | nt | nt | nt | -1.0% | nt
CN1CC2CN(C(=O)c3cccs3)CC(C1)O2 | nt | nt | nt | nt | 39.8% | nt
CC(O)CN1CCN(CC(=O)[O-])CCN(CC(=O)[O-])CCN(CC(=O)[O-])CC1.[Gd+3] (stereo not drawn) | nt | nt | -3.6% | nt | -6.6%[22.9 µM] | nt
O=C(O)CCC(=O)NCCC1=c2ccccc2=N/C1=C\c1c(O)n(Cc2ccc(F)cc2)c(=S)[nH]c1=O | 5.9% | 6.2% | -6.4% | 35.5µM* | ? | -10.6%
COc1ccc(CCNCc2ccccc2)cc1 | -9.3% | -2.6% | -4.7% | 0.0% | ? | 9.4%
COc1cc2c(cc1Oc1ccccc1)NC(=O)C21CCN(c2nc(C)cnc2C)CC1 | nt | nt | nt | nt | -1.2%[176 µM] | nt
Cn1nc(-c2cccs2)cc1[C@H]1CN2CC[C@H]1C[C@@H]2COC(=O)Nc1ccccc1 | nt | nt | nt | nt | 0.3%[176 µM] | nt
N#C/C(=C\c1ccc(O)c(O)c1)C(=O)NCCCNC(=O)/C(C#N)=C/c1ccc(O)c(O)c1 | nt | ? | 36.9µM* | ? | nt | nt
CSc1ncc(/C=C2/C(=O)NC(=O)N(C)C2=O)cn1 | 3.4% | -0.4% | 0.6% | 14.1µM* | ? | -20.3%
Cc1cc(/C=C2\C(=O)NC(=O)N(c3ccc(Cl)cc3)C2=O)c(C)n1-c1sc2c(c1C#N)CCCC2 | -9.4% | -4.5% | ? | 50.1µM* | 11.2µM* | -1.5%
NCCc1ccc2c(c1)OCCO2 | nt | nt | nt | nt | -4.8% | nt
Cn1cc(/C=C2\C(=O)NC(=O)N(c3ccccc3)C2=O)c2ccccc21 | 0.0% | -15.1% | -1.6% | -25.3% | 52.3% | -5.8%
O=C(c1cc2cc(Cl)ccc2[nH]1)N1CCC2(CC1)OCCO2 | 4.5% | -4.8% | 0.2% | 44.7µM* | 34.2% | -2.4%
CCN1CCCCC12Cc1ccccc1CN(C(=O)Cc1ccccc1)C2 (stereo not drawn) | nt | nt | nt | nt | 6.31µM* | nt
C[C@H]1CC[C@@H]2[C@@H](C)[C@H]3[C@H](C[C@H]4[C@@H]5CC=C6C[C@@H](O[C@@H]7O[C@H](CO)[C@H](O)[C@H](O[C@@H]8O[C@H](CO)[C@@H](O)[C@H](O)[C@H]8O)[C@H]7O[C@@H]7O[C@@H](C)[C@H](O)[C@@H](O)[C@H]7O)CC[C@]6(C)[C@H]5CC[C@]34C)N2C1 | 4.1% | 0.0% | -10.7% | 70.8µM* | -0.9% | -5.7%
CC(C)N1C(=O)OCC12CCN(Cc1cccnc1)C2 (stereo not drawn) | nt | nt | nt | nt | -12.6%[176 µM] | nt
Cc1nonc1CC(=O)N1C[C@H](O)[C@@H](N2CCC(O)CC2)C1 | nt | nt | nt | nt | 12.6µM* | nt
O=C1NC(=O)C(Sc2ccccc2[N+](=O)[O-])C(=O)N1 | -2.3% | -17.7% | -1.4% | 10.2% | 10µM* | -8.2%
Cc1nc(-c2ccccc2Br)cc([C@H]2CN3CC[C@H]2C[C@@H]3CNC(=O)Nc2cccc(C#N)c2)n1 | nt | nt | nt | nt | 28.2µM* | nt
CSc1ncc(/C=C2/C(=O)NC(=O)N(C3CCCCC3)C2=O)cn1 | -1.3% | 7.0%[57.1 µM] | 2.6% | 11.2µM* | ? | -21.4%
COc1ccc2[nH]c(C)c(CCNCc3cn(C)c4ccccc34)c2c1 | 8.0% | -5.6% | -5.5% | -16.8% | 5.62µM* | nt
CCN1CCN(S(=O)(=O)c2ccc(Cl)c(C(=O)Nc3ccc(C(=O)N(CC)CC)cc3)c2)CC1 | 0.6% | 2.6% | -0.2% | 7.3% | 20µM* | -15.8%
C=CCN1CCN(C(=O)Cc2ccccc2)CC1 | nt | nt | nt | nt | 17.8% | nt
NC(=O)c1cn(C2CCCCC2)c2ccccc2c1=O | -4.3% | -4.2% | -6.7% | 13.1% | -6.0% | -4.2%
